Measured values as given in PubChem BioAssay AID1490 (National Center for Advancing Translational Sciences (NCATS), 2009).
About 11,000 (3.5%) of roughly 310,000 compounds were called active. Another 4% or so got no clear call; they are omitted. Calls follow the shape of the dose curve; as a rule, active = well fitted inhibition curve with a large enough effect; inconclusive = small, poorly fitted or top-dose-only effect, or another doubt; inactive = no such curve, though single readings can be large or run the other way. What follows is part of a selection rich in actives, with near analogues and random picks from the rest. Non-standard residues stand in square brackets, D forms with d. Residues, ends and D or L forms follow the SMILES beside them. Groups on a side chain read outwards from the residue. *: point of attachment. X1 = CCC(C)C(N)C1=NC(C(=O)*)CS1; Orn = NCCC[CH](N)C(=O)O

target: 4'-phosphopantetheinyl transferase ffp (Bacillus subtilis) (UniProt Q9F4F7); assay: qHTS Assay for Inhibitors of Bacillus subtilis Sfp phosphopantetheinyl transferase (PPTase); settings: Biochemical Sfp PPTase activity;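 also: the enzyme is Sfp with the accession as filed and its product quenches rhodamine fluorescence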;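 as to Largest response in the series, negative = inhibition: 0% = enzyme reaction without inhibitor and -100% = no enzyme wells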
Method in brief: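 Compounds were incubated with enzyme (final 15 nM) for 15 min at room temperature before substrate addition started the reaction. Fluorescence at 525 nm excitation, 598 nm emission was recorded immediately and after 30 minutes.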
Potency is read from the fitted curve at half-maximal effect.

Largest response in the series, negative = inhibition, inactive:
Cn1c(SCC(=O)N2CCCc3ccccc32)nc2ccccc2c1=O 0.535%, Cc1c(C(=O)N2CCCC2)c(S(=O)(=O)NCC(C)c2ccccc2)c(C)n1C (centres undefined) -2.67%, O=C(NC(=S)NC1CCS(=O)(=O)C1)c1cccc([N+](=O)[O-])c1 (centres undefined) -2.6%, COc1cccc(NC(=O)c2nn(C34CC5CC(CC(C5)C3)C4)cc2[N+](=O)[O-])c1 11.6%, CCn1cc(C(=O)NCC2CCCO2)c(=O)c2cc(S(=O)(=O)N3CCCCC3)ccc21 (centres undefined) 4.08%, CC(C)CCN(C(=O)c1csnn1)C(C(=O)NC1CCCC1)c1ccccc1 (centres undefined) 13.6%, C/C=C/C(=O)Nc1nnc(C(C)C)s1 -3.92%, CC(C)OC(=O)c1c(NC(=O)c2ccco2)sc2c1CCCC2 10.9%, Cc1cccc(C)c1NC(=O)NC1=CCCN1C 20.1%, CCN(C(=O)c1cc([N+](=O)[O-])ccc1NCc1cccnc1)c1ccccc1 -0.174%, CCOC(=O)Cc1csc(NC(=O)CSc2nnc(-c3cccnc3)n2Cc2ccco2)n1 -19.3%, COc1ccc(N(C(=O)c2cccnc2)S(=O)(=O)c2ccc3c(c2)n(C)c(=O)n3C)cc1 20.5%, COC(=O)[C@@]1(Cc2ccc(F)cc2)[C@H]2c3cc(C(=O)N(C)C)n(CCc4c[nH]c5ccc(OC)cc45)c3C[C@H]2CN1C(=O)c1ccccc1 0.76%, COc1ccc(C(C(=O)NC2CCCC2)N(CCCO)C(=O)Cn2nnc(-c3ccc(C)o3)n2)cc1 (centres undefined) 1.56%, O=C(N/N=C/c1cccc(Br)c1)c1ccc(N2CCCC2=O)cc1 2.98%, CN1CCN(c2ncc3nc(-c4ccc(Cl)cc4)c(=O)n(-c4ccccc4)c3n2)CC1 -4.61%, CCOC(=O)CC1=CC(=O)Nc2ccccc2N1 -6.73%, O=C1NC(=O)C(c2ccc(Cl)cc2)N1 (centres undefined) -0.697%, CCn1c(=O)c(=O)[nH]c2c(=O)oc3ccc(S(=O)(=O)Nc4ccc(OC)cc4)cc3c21 5.45%, Cn1c(Cc2cccs2)nnc1SCC(=O)Nc1ccccc1 11.4%, O=C(Nc1ccccc1C(=O)Nc1ccncc1)c1ccc([N+](=O)[O-])cc1 4.06%, COc1cc(NC(=O)c2ccccc2)c(OC)cc1NC(=O)Cc1ccccc1 -10.9%, CCc1ccc(NC(=O)N2CCN(c3ccccc3)CC2)cc1 3.63%, S=C(Nc1cccc(Cl)c1)Nc1ccc2c(c1)OCCO2 -5.75%, C=CCNc1nnc(C)c2ccccc12 4.78%, O=C(NC(Cc1ccccc1)C(=O)O)/C(=C\c1ccccc1)NC(=O)c1ccco1 (centres undefined) 16.2%, COc1ccc(-c2cc(=O)oc3cc(OCC(=O)N[C@@H](Cc4c[nH]c5ccccc45)C(=O)O)ccc23)cc1 -17.5%, CCc1ccc(OCC(=O)OC(C)C(=O)NC2CC2)cc1 (centres undefined) 6.01%, CC(C)C(N)C(=O)OCCOCn1cnc2c(=O)[nH]c(N)nc21 (centres undefined) -9.12%, O=S(=O)(c1ccc(F)cc1)N1CCN=C1SCc1cccc(F)c1 5.65%, N#C/C(=C/c1ccc(N2CCCCC2)o1)C(=O)NCCc1c[nH]c2ccccc12 -16.2%, Cc1cccc(N2CCN(C(=O)CCS(=O)(=O)c3ccc4c(c3)NC(=O)C(C)S4)CC2)c1C (centres undefined) 10.9%, COc1ccc(CNC(=O)C2CCN(S(=O)(=O)c3ccc(SC)cc3)CC2)cc1 8.97%, O=C(N/N=C/c1cccc(OC(=O)c2ccc([N+](=O)[O-])cc2)c1)c1cccnc1 10%, O=C(O)c1cccc2c1C(=O)N(C1CCCC1)C2 17.2%, Cc1cc(C)n(-c2ccc(Cl)c(C(=O)O)n2)n1 -14.9%, Cc1ccc(C(=O)OCC(=O)NC(=O)Cc2ccccc2)c(O)c1 15.9%, CCOC(=O)c1[nH]c2c(c1-c1ccccc1)C(=O)CC(c1ccc(Cl)cc1)C2 (centres undefined) 5.24%, COC1=C(N2CCOCC2)C(=O)c2ccccc2C1=O -22.9%, CSc1nc2ccccc2c(=O)n1Cc1ccc(F)cc1 -16.2%, COC(=O)C1CCN(C(=O)c2ccc3oc(Cc4ccc(Cl)cc4)nc3c2)CC1 16.5%, Cc1ccc(NC(=S)Nc2ccc(F)cc2)cc1 5.93%, NS(=O)(=O)c1ccc(NC(=S)NC(=O)c2cccc(Br)c2)cc1 -13.6%, CC1CC(=O)N(CC(=O)Nc2cccc(Cl)c2)c2ccccc2S1(=O)=O (centres undefined) 12.1%, COc1cc2c(cc1OC)CN(CC(=O)Nc1ccc(F)cc1)CC2 2.33%, O=C(OCCN=C1NS(=O)(=O)c2ccccc21)c1cccc([N+](=O)[O-])c1 0.751%, COc1ccc(S(=O)(=O)/N=C2\C=C(NS(=O)(=O)c3ccccc3)C(=O)c3ccccc32)cc1 -20.9%, CN(CC1CCCO1)S(=O)(=O)c1ccc(C(=O)Nc2ccc([N+](=O)[O-])cc2)cc1 (centres undefined) -10.7%, NC(=O)C1CC(=O)N(c2ccc(OCC(=O)NCc3ccccc3)cc2)C1 (centres undefined) 23.9%, CCC(C)C(N)C1=NC(C(=O)NC(CC(C)C)C(=O)NC(CCC(=O)O)C(=O)NC(C(=O)NCCCCC2NC(=O)C(CC(N)=O)NC(=O)C(CC(=O)O)NC(=O)C(Cc3cnc[nH]3)NC(=O)C(Cc3ccccc3)NC(=O)C(C(C)CC)NC(=O)C(CCCN)NC2=O)C(C)CC)CS1 (stereo not drawn) (cyclo(DNK([Ile-Glu-Leu-X1])[Orn]IFH); configuration not given here) -53.6%, CC[C@]1([C@H]2O[C@@H]([C@@H]3O[C@](O)(CO)[C@@H](C)C[C@H]3C)C[C@H]2C)CC[C@@H]([C@]2(C)CC[C@@]3(C[C@@H](O)[C@@H](C)[C@@H]([C@H](C)[C@H](OC)[C@H](C)C(=O)O)O3)O2)O1 15.5%, CN(C)S(=O)(=O)c1ccc(C(=O)NCCN=C2NS(=O)(=O)c3ccccc32)cc1 2.12%, COc1ccc(C(=O)Nc2ccc(NC(=O)C(C)C)nc2)cc1 27.7%, C=CCN1CCN(C(=O)CCCc2ccccc2)CC1 13.4%, C=CCc1ccccc1OCC(=O)N/N=C/c1ccccc1OCC -17.8%, CC(=O)c1ccc(-c2ccc(Cn3c(C)nc4cc(N)c(C)nc43)cc2)cc1 5.24%, Cc1ccc(C)c(NC(=O)CCC(=O)NNC(=O)c2cccs2)c1 3.73%, CC(C)[C@@H](OCc1ccccc1)[C@H](C)/C=N\OC[C@@H](C)[C@H](OCc1ccccc1)C(C)C 6.88%, Cn1c(=O)n(C)c2cc(S(=O)(=O)Nc3ccc(F)cc3)ccc21 7.57%, Cc1cc(Cl)ccc1C(=O)C1CCCN(C(=O)c2nonc2C)C1 (centres undefined) 1.34%, CC/C=C/C(=O)N1CC2(CC(c3cccc(NC(=O)CC)c3)=NO2)C[C@H]1C(N)=O (some centres undefined) -8.44%, C=CCn1cnc2scc(-c3ccccc3)c2c1=O 10.8%, CN(C)c1ccc(-c2nnc(-c3cccnc3)o2)cc1 7.75%, O=C(O)c1ccccc1C(=O)Nc1nc(-c2ccccc2)cs1 6.83%, O=C(COc1ccc(Cl)cc1)NCCS(=O)(=O)N1CCN(c2ccc(F)cc2)CC1 -3.01%, COc1ccc(C2/C=C\CN(C(=O)c3ccc(C)cc3)C(Cc3ccccc3)C(=O)N2Cc2ccc(F)cc2)cc1 (centres undefined) -6.91%, CC(CC(=O)Nc1ccc(F)cc1F)S(=O)(=O)c1ccc2c(c1)NC(=O)CO2 (centres undefined) 0.768%, Cc1ccnc(N2CCCC(C(=O)NC3CC3)C2)n1 (centres undefined) 12.1%, CCC(C)NC(=O)C1c2ccccc2C(=O)N1Cc1ccccc1 (centres undefined) 0.907%, O=C(Cc1ccc(F)cc1)N/N=C/c1ccc2c(c1)OCO2 18.6%, O=C(c1ccc(Cl)cc1)c1cnc(Nc2ccccc2)s1 -3.35%

Potency, active:
Cc1ccc(-c2nn(-c3ccccc3)cc2/C=C2\SC(=S)N(CCCCCC(=O)O)C2=O)o1 39.8 µM, Cc1cccc(CSc2nc3c(c(=O)n2C)SCC3)c1 50.1 µM, Fc1ccc(Nc2nnns2)cc1 8.91 µM, O=C(CSc1ccc(-c2ccco2)nn1)NCc1ccc2c(c1)OCO2 50.1 µM, CC(N)(C(=O)O)c1ccc(-c2nn[nH]n2)cc1 (centres undefined) 35.5 µM, O=[N+]([O-])c1ccc(N/N=C2/CCCCC2c2ccccn2)c([N+](=O)[O-])c1 (centres undefined) 35.5 µM, Cc1cccc(NC(=O)/C(=C\c2ccco2)NC(=O)c2ccccc2)c1 50.1 µM, CCCCN=C1C([N+](=O)[O-])=CC=C2C1=NC1(CCCCC1)N2O 28.2 µM, COCCCNC(=O)[C@H]1N2C(=O)c3ccccc3C2SC1(C)C (some centres undefined) 56.2 µM, CC(=O)N1CC[n+]2c(-c3ccc([N+](=O)[O-])cc3)csc21 5.62 µM, Cc1ccc(NC(=O)c2cc(-c3ccc(C)o3)nc3ccccc23)nc1 10 µM, COc1ccc(N2C(=O)C3C(C2=O)C(C(=O)c2ccccc2)N2CCCC32)cc1 (centres undefined) 50.1 µM, C=CCn1c(C)cc(C2=NNC(=NCC)SC2)c1C 56.2 µM, Cc1cc(C)nc(NNC2=CC(=O)CC(C)(C)C2)n1 22.4 µM, CCCCCn1c(SCCC(C)C)nc2c1c(=O)[nH]c(=O)n2C 28.2 µM, CCCOc1ccc(/C(O)=C2/C(=O)C(=O)N(CCN(C)C)C2c2ccc(OC)c(OC)c2)cc1 (centres undefined) 79.4 µM, Cc1ccc(OCc2nnc(SC3CCc4ccccc4C3=O)n2C)cc1 (centres undefined) 25.1 µM, CC1CN(CCCOc2ccccc2-c2ccccc2)CC(C)O1 (centres undefined) 56.2 µM
